# LGR2 antag = inhibitors of bursicon-induced LGR2 CRE-luciferase signal, primary screen, cell-based, HEK293, CRE-luciferase reporter, bursicon stimulation; Drosophila bursicon receptor LGR2 (rickets); bursicon-stimulated, 4 h; inhibition, % at 9.99 µM; actives 0.35% (n = 380,000); AID 720647, 2013;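 active = drop in luminescence signal, shown as inhibition above about 50% in the replicate tests, limit read from the data, passing the limit was not always enough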;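 note: agonist challenge used bursicon conditioned medium at about half maximal strength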
# SENP7 block = SENP7 protease inhibitors, primary screen, biochemical, luminescence, uHTS; Sentrin-specific protease 7 (Homo sapiens), Q9BQF6; recombinant SENP7, Z-RLRGG-aminoluciferin luminescence, 40 min; inhibition, % at 5 µM; actives 1.5% (n = 330,000); AID 434973, 2010;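 active = inhibition above about 50% at the single test dose, limit read from the data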;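 note: plate controls were DMSO with enzyme for no effect and no enzyme buffer wells for full effect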
# Target sequence (Q9BQF6 706-1050 limits assumed): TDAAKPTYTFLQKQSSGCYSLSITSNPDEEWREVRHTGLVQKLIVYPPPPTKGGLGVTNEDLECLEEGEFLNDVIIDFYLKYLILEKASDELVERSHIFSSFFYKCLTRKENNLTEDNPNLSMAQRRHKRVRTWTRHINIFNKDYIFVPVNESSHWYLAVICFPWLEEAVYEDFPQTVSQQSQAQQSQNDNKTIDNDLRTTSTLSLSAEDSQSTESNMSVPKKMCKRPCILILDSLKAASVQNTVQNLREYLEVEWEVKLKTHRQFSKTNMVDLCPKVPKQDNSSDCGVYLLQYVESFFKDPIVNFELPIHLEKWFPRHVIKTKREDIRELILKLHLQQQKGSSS
# SENP8 block-1 = human SENP8 protease inhibitors, primary screen, biochemical, fluorescence, Nedd8 protein substrate, uHTS; inhibition, % at 20 µM; recombinant SENP8; actives 0.64% (n = 360,000); AID 602440, 2012; in the data active = inhibition mostly above about 40%, no sharp cut-off; inactive = mostly below about 27%
# Target sequence (Q96LD8 whole entry, looked up): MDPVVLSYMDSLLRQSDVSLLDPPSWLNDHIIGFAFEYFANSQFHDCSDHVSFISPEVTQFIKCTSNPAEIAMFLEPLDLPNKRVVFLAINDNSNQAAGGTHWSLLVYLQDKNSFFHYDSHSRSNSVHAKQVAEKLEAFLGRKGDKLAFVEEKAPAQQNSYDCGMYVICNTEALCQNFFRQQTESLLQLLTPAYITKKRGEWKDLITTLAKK
# SENP8 block-2 = SENP8 protease inhibitors, primary screen, biochemical, luminescence; Sentrin-specific protease 8 (Homo sapiens), Q96LD8; purified SENP8, Z-RLRGG-aminoluciferin cleavage; inhibition, % at 10 µM; actives 1.2% (n = 330,000); in the data active = inhibition above about 50%
# SENP6 inh = SENP6 protease inhibitors, primary screen, biochemical, luminescence, uHTS; Sentrin-specific protease 6 (Homo sapiens), Q9GZR1; Recombinant SENP6 catalytic domain, aminoluciferin luminescence; inhibition, % at 10 µM; actives 1.8% (n = 330,000);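 active = inhibition above about 50% at the single tested dose, limit read from the data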;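 note: plate controls were DMSO wells with enzyme for no effect and DMSO wells lacking enzyme for full effect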
# HSP90 refold inh = HSP90 inhibitors, primary screen, cell lysate, luminescence; Rabbit reticulocyte lysate, luciferase refolding luminescence, 3 h; inhibition, % at 5.6 µM; actives 0.91% (n = 290,000); AID 1789, 2009;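 active = inhibition above the screen-wide mean plus 3 SD, computed separately per campaign, cut at about 16% in these data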;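 note: 0% = DMSO wells and 100% = 60 µM geldanamycin wells; inhibitors lower the luminescence because luciferase stays unfolded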
# Numbers without * were called inactive; . = not tested or not shown. The list is not random: actives were taken first. Their share in the collection is about 2.3%.
SMILES,LGR2 antag,SENP7 block,SENP8 block-1,SENP8 block-2,SENP6 inh,HSP90 refold inh
Cc1ccc(Nc2c([N+](=O)[O-])ccc3c2=NC2(CCCCC2)N=3)cc1,.,0,44*,7,23,-1
CC(C)NC(=O)Nc1cccc2c1O[C@@H](CN(C)S(=O)(=O)c1ccc(F)cc1)[C@@H](C)CN([C@@H](C)CO)C2=O,3,.,.,.,.,.
CO[C@@H]1CN(C)C(=O)c2cc(NC(=O)c3cc(C)on3)ccc2OC[C@@H](C)N(CC2CC2)C[C@@H]1C,2,.,.,.,.,.
COc1cc(NC(=O)Cn2ncc(Cl)c(Cl)c2=O)c(C)cc1[N+](=O)[O-],105*,.,8,.,.,1
CCOC(=O)c1ccc(NC(=O)N2CCc3ccccc3C2)cc1,-23,5,-2,13,10,6
O=C(c1ccccn1)N1CC2(C1)[C@@H](c1ccccc1)[C@@H](CO)N2Cc1ccc(Cl)cc1,-15,.,.,.,.,.
Cc1[nH]n(C(N)=S)c(=O)c1N=Nc1ccc2ccccc2c1,-78,.,6,.,.,1
CN1CCSc2ccc(C(=O)Nc3cccc(F)c3)cc21,-48,90*,-418,83*,94*,9
Cc1ccc2c(c1)c(N=Nc1cccc(C(=O)O)c1)c(O)n2C,-10,1,30,-12,-14,0
O=C(COc1ccc(Cl)cc1Cl)NC(=S)Nc1ccccc1C(=O)O,.,10,.,59*,64*,4
CCOC(=O)N1CCN(C2=C(NS(=O)(=O)c3ccccc3)C(=O)c3ccccc3C2=O)CC1,12,19,54*,14,32,2
COC(=O)c1ccc(N=NNc2ccc(C(=O)OC)cc2)cc1,-62,0,-1,-12,-21,16*
CC(/C=C(\NC(=O)c1ccccc1)C(=O)N=Nc1c(O)[nH]c2ccc(C)cc12)=C\c1ccccc1,5,3,51*,-1,-8,0
COc1ccc(S(=O)(=O)N(C)C[C@H]2OCCCC[C@H](C)Oc3ccc(NS(C)(=O)=O)cc3C(=O)N([C@@H](C)CO)C[C@H]2C)cc1,8,.,.,.,.,.
COc1cc(/C=N/NS(=O)(=O)c2ccc(C)c([N+](=O)[O-])c2)cc([N+](=O)[O-])c1O,10,-4,41*,3,1,2
CC(=C\c1ccccc1)/C=C1/SC(=S)N(CCCC(=O)O)C1=O,8,-8,30,-32,-20,1
O=C(c1ccccc1)C1C(=O)c2ccccc2C1=O,-17,12,46*,1,9,2
COc1ccc2c3c(n(C)c2c1)[C@H](CO)N(CC1CC1)CC31CCN(C(=O)c2ccc(F)cc2)CC1,-14,.,.,.,.,.
COc1ccccc1CNC(=O)C[C@H]1CC[C@@H](NC(C)=O)[C@H](CO)O1,6,.,.,.,.,.
Cc1ccc(S(=O)(=O)Nc2ccc(N=Nc3ccc(O)cc3)cc2)cc1,-22,-9,20,-10,-15,-4
C[C@@H]1CCCCO[C@@H](CN(C)C(=O)Nc2ccc(F)cc2)[C@@H](C)CN([C@@H](C)CO)C(=O)c2cc(NC(=O)C3CCCCC3)ccc2O1,16,.,.,.,.,.
CC(C)C#Cc1cnc2c(c1)C(=O)N([C@@H](C)CO)C[C@@H](C)[C@H](CN(C)C(=O)c1cccc(F)c1)O2,9,.,.,.,.,.
Cc1cc(O)c(/C=N/Nc2ccc(Cl)cc2)c(=O)o1,-8,56*,-101,80*,85*,0
COc1cc(/C=C2\SC(=S)NC2=O)ccc1OS(=O)(=O)c1ccccc1,.,9,.,43,59*,3
COc1ccccc1C(=O)Nc1ccc2c(c1)C(=O)N(C)[C@@H]1CC[C@@H](CC(=O)NCc3ccc(Cl)c(Cl)c3)O[C@H]1CO2,24,.,.,.,.,.
SMILES,LGR2 antag,SENP7 block,SENP8 block-1,SENP8 block-2,SENP6 inh,HSP90 refold inh
NC(=O)C1CCN(C2=C(NS(=O)(=O)c3ccc(Br)cc3)C(=O)c3ccccc3C2=O)CC1,6,34,41*,19,41,0
Cc1ccc(CNc2ccc(O)cc2)cc1,.,5,72*,44,48,1
O=C1C(NS(=O)(=O)c2ccc(Cl)cc2)=C(N2CCCCC2)C(=O)c2ccccc21,8,33,46*,9,49,0
Cn1nnnc1Sc1ncnc2scc(-c3cccc(F)c3)c12,83*,-5,3,-3,0,.
COc1ccc(NC(=O)Nc2ccc3c(c2)CC(=O)N([C@@H](C)CO)C[C@@H](C)[C@H](CN(C)Cc2ccc(Cl)c(Cl)c2)O3)cc1,11,.,.,.,.,.
Nc1nc(F)nc2c1ncn2[C@@H]1O[C@H](CO)[C@@H](O)[C@H]1O,75*,4,7,1,6,.
COc1cc(OC)cc(-c2cc3nc(C)c(CCC(=O)O)c(C)n3n2)c1,4,.,-382,.,.,25*
COc1ccc(/C=N/N2C(C)CCCC2C)cc1O (stereo not drawn),8,-5,12,-5,-21,-1
CC1Cc2ccccc2N1c1ncnc(N)c1[N+](=O)[O-] (stereo not drawn),64*,-5,9,-5,4,0
O=C(N/N=C/c1c[nH]c2ccccc12)c1sc2ccccc2c1Cl,-71,36,9,52*,65*,2
Cc1noc(C)c1NC(=O)Nc1ccc2c(c1)C(=O)N([C@@H](C)CO)C[C@@H](C)[C@H](CN(C)C(=O)CCCN(C)C)OCCCC[C@@H](C)O2,-10,.,.,.,.,.
CN(C)c1ccc(NC2=C(Cl)C(=O)c3ccccc3C2=O)cc1,49,3,43*,9,38,1
CCC(=O)N1CCc2cc(S(=O)(=O)CCC(=O)NCCc3ccccc3)ccc21,.,-5,21,-2,16,1
COc1ccc(NC(=O)Nc2ccc3c(c2)C(=O)N([C@H](C)CO)C[C@H](C)[C@H](CN(C)S(=O)(=O)c2cn(C)cn2)O3)cc1,-2,.,.,.,.,.
COc1ccc(-c2nc3ccccn3c2C=O)cc1,-57,55*,-8,48,62*,-1
CC(C)NC(=O)N(C)C[C@H]1Oc2ccc(NC(=O)C3CCCCC3)cc2CC(=O)N([C@H](C)CO)C[C@H]1C,-4,.,.,.,.,.
CCn1cc(-c2ccnc3cc(C(=O)O)nn23)c(C)n1,7,-1,-451,95*,-18,3
Cc1noc(C)c1NC(=O)N(C)C[C@@H]1Oc2ccc(NC(=O)CCC(F)(F)F)cc2C(=O)N([C@H](C)CO)C[C@H]1C,-2,.,.,.,.,.

# Assay outcomes from PubChem BioAssay.
